This note sets out measurements from PubChem BioAssay (EPA / NIEHS).

“And” between values parts separate entries of the source, which are not always exact repeats. Equal values may be shown once. A structure can be active in one record and inactive in another. The source made the active and inactive calls. Rule for the calls: active = hit-call score of the fitted dose curve at least 0.9, where 1 is the maximum; inactive = score below 0.9.

This experiment in a line: APR_HepG2_MitoticArrest_72hr: Apredica 72-hour HepG2 Assay for Mitotic Arrest (AID 2282918). To be noted: high-content imaging, actives raise or lower the signal. The protocol:
APR_HepG2_72hr is a cell-based, multiplexed-readout assay that uses HepG2, a human liver cell line, with measurements taken at 72 hours after chemical dosing in a 384-well plate.APR_HepG2_MitoticArrest_72hr is one of 10 assay component(s) measured or calculated from the APR_HepG2_72hr assay. It is designed to make measurements of cell phenotype, a form of morphology reporter, as detected with fluorescence intensity signals by HCS Fluorescent Imaging technology.Data from the assay component APR_HepG2_MitoticArrest_72hr was analyzed into 1 assay endpoint. This assay endpoint, APR_HepG2_MitoticArrest_72hr, was analyzed with bidirectional fitting relative to DMSO as the negative control and baseline of activity. Using a type of morphology reporter, measures of protein for gain or loss-of-signal activity can be used to understand the signaling at the pathway-level as they relate to the gene . Furthermore, this assay endpoint can be referred to as a primary readout, because this assay has produced multiple assay endpoints where this one serves a signaling function. To generalize the intended target to other relatable targets, this assay endpoint is annotated to the cell cycle intended target family, where the subfamily is arrest.
Cells were treated with dimethyl sulfoxide (DMSO) as a solvent control at a final concentration of 0.5% v/v or with compounds in DMSO with a resulting final DMSO concentration of 0.5% v/v. Compound treatment was done at concentrations of 0.39, 0.78, 1.56, 3.12, 6.24, 12.5, 25, 50, 100, and 200 uM in duplicate on each plate. Cells were treated with compounds for 1, 24, or 72 hr. Carbonyl […] m-chloro-phenylhydrazone (CCCP) and taxol were used as positive controls for mitochondrial function and cytoskeletal stability, respectively; DMSO served as the negative control for this experiment. Cells were fixed by the direct addition of 50 uL formaldehyde in Hank's Balanced Salt Solution (HBSS) to a final concentration of 3.7%. After incubation in the fixation medium for 30 min at room temperature (293-298 K), cells were rinsed twice with HBSS and treated with cell permeabilization buffer (16 uL of 0.5% Triton X-100) for 10 min at room temperature (293-298 K) before labeling. For mitochondrial membrane potential and mitochondrial measurements, pre-fixed cells were incubated with 50 uL of MitoTracker Red CMXRos (Invitrogen) at a concentration of 250 nM for 30 min before fixation. In the remaining cases, post-fixed cells were labeled by incubation with a multiplexed mixture of primary antibodies in HBSS for 60 min at room temperature (293-298 K) to detect immunoreactivity of c-Jun (1:500), phospho-histone H3 (1:100), phospho-histone H2A.x (1:200), p53 (1:400), alpha-tubulin (1:200) and Hoechst 33342 (2 ug/mL). Cells were labeled for multiplexed imaging on two separate plates: a) Hoechst 33342, MitoTracker Red, phospho-histone H3, and alpha-tubulin, and b) Hoechst 33342, phospho-histone H2A.x, and c-Jun. A final rinse with HBSS (50 uL) was performed before analysis. The primary and secondary antibodies for the proteins were phospho-histone H3 (rabbit anti-phospho-histone H3 and FITC-donkey anti-rabbit IgG), phospho-histone H2A.x (mouse anti-phospho-histone H2A.x and FITC-donkey anti-mouse IgG), c-Jun (rabbit anti-phospho-c-Jun and Cy3-donkey anti-rabbit IgG), p53 (sheep anti-p53 and Cy5-donkey anti-sheep IgG), alpha-tubulin (mouse anti-alpha-tubulin and Cy5-donkey anti-mouse IgG). These antibodies are available as the CellCiphr HepG2 assay kit (Millipore).Digital images of each well were captured using a Cellomics ArrayScan VTI (Thermo Scientific Cellomics) (0.8 NA objective, 0.63x optical coupler, and XF-93 filter set) at 20x magnification. The images were acquired using the autofocus feature of the ArrayScan instrument, which entails the following steps. First, the camera focuses on channel 1 (Hoechst 33342), where nuclei are identified. Second, a Z offset of 1 um is used for capturing mitochondria (MitoTracker Red). […]
For the compound `CCOc1cc(Oc2ccc(C(F)(F)F)cc2Cl)ccc1[N+](=O)[O-]`, the AC50 is 45 µM (active).

As for `CC(Oc1ccc(Cl)cc1Cl)C(=O)O` (stereo not given), the compound was called inactive.

`CCNc1nc(Cl)nc(NC(C)C)n1`: the compound was called inactive.

As for `CCNc1nc(Cl)nc(NCC)n1`, the result was inactive.

With `COC(=O)C=C(C)OP(=O)(OC)OC`, the compound was called inactive.

`Oc1ccccc1-c1ccccc1`: the compound was called inactive.

Turning to `CNC(=S)S`, the concentration at half-maximal activity (AC50) is 13.5 µM (active).

`COC(=O)N(OC)c1ccccc1COc1ccn(-c2ccc(Cl)cc2)n1`: the concentration at half-maximal activity (AC50) was 39.9 µM (active).

In the case of `COC(=O)C(C)Oc1ccc(Oc2ccc(Cl)cc2Cl)cc1` (stereo not given), the call was inactive.

On to `N#Cc1nn(-c2c(Cl)cc(C(F)(F)F)cc2Cl)c(N)c1S(=O)C(F)(F)F` (stereo not given), for which the compound was called inactive.

Take `COc1cnc(OC)n2nc(NS(=O)(=O)c3c(OCC(F)F)cccc3C(F)(F)F)nc12`: the result was inactive.

As for `CCCCNC(=O)n1c(NC(=O)OC)nc2ccccc21`, the outcome was inactive.

Turning to `C=CCC1=C(C)C(OC(=O)C2C(C=C(C)C)C2(C)C)CC1=O` (stereo not given), the call was inactive; the half-maximal activity concentration (AC50) is 43.6 µM (active) and 50 µM (active) and 46 µM (active).

Consider `CC1=C(C(=O)Nc2ccccc2)SCCO1`, for which the compound was classed as inactive.

As to `O=C(O)COc1nc(Cl)c(Cl)cc1Cl`, the result was inactive.

In the case of `CCCCC(CC)COC(=O)c1ccccc1C(=O)OCC(CC)CCCC` (stereo not given), the compound was classed as inactive.

Turning to `COc1ccc(C(c2ccc(OC)cc2)C(Cl)(Cl)Cl)cc1`, the AC50 is 65 µM (active).

In the case of `CS/C(C)=N/OC(=O)N(C)SN(C)C(=O)O/N=C(\C)SC`, the call was inactive.

Turning to `Cc1c(F)c(F)c(COC(=O)C2C(/C=C(\Cl)C(F)(F)F)C2(C)C)c(F)c1F` (stereo not given), the call was inactive.

As for `CCOC(=O)CC(SP(=S)(OC)OC)C(=O)OCC` (stereo not given), the result was inactive.

As to `CC(C)(C)c1ccc(CSc2cnn(C(C)(C)C)c(=O)c2Cl)cc1`, the call was inactive.

On to `C=CC1(C)OC(=O)N(c2cc(Cl)cc(Cl)c2)C1=O` (stereo not given), for which the compound was called inactive.

Consider `CC(C)Oc1cc(-n2nc(C(C)(C)C)oc2=O)c(Cl)cc1Cl`, for which the concentration at half-maximal activity (AC50) is 42.6 µM (active).

As to `CO/C=C(/C(=O)OC)c1ccccc1Oc1cc(Oc2ccccc2C#N)ncn1`, the call was inactive; the AC50 is 13.9 µM (active) and 24.7 µM (active) and 31 µM (active).

As for `OC(c1ccc(Cl)cc1)(c1cncnc1)c1ccccc1Cl` (stereo not given), the compound was called inactive.

`COP(=S)(OC)Oc1nc(Cl)c(Cl)cc1Cl`: the outcome was inactive.

On to `Cc1cc(Cl)ccc1OCC(=O)O`, for which the compound was classed as inactive.

Regarding `N#Cc1cc(Br)c(O)c(Br)c1`, the compound was called inactive.

`CC1COC(Cn2cncn2)(c2ccc(Oc3ccc(Cl)cc3)cc2Cl)O1` (stereo not given): the call was inactive.

In the case of `CCCCNC(=O)OCC#CI`, the compound was called inactive and the concentration at half-maximal activity (AC50) is 9.07 µM (active).

Consider `C#CCOS(=O)OC1CCCCC1Oc1ccc(C(C)(C)C)cc1` (stereo not given), for which the outcome was inactive.

Take `COC(=O)c1ccccc1C(=O)OC`: the result was inactive.

As for `CON(C)C(=O)Nc1ccc(Cl)c(Cl)c1`, the outcome was inactive.

As to `COc1nc(C)nc(NC(=O)NS(=O)(=O)c2ccccc2CCC(F)(F)F)n1`, the outcome was inactive.

Regarding `CCCN(CCC)c1c([N+](=O)[O-])cc(S(N)(=O)=O)cc1[N+](=O)[O-]`, the outcome was inactive; the AC50 was 34 µM (active) and 82.3 µM (active).

Regarding `CC(C)C1(C)N=C(c2nc3ccccc3cc2C(=O)O)NC1=O` (stereo not given), the compound was called inactive.
